# Assays:
# Assay in all cases: DAPPL (digital affinity profiling via proximity ligation, sequencing); 10 mM Tris-HCl pH 7.5, 50 mM NaCl, 1 mM DTT, 4% glycerol, room temperature, 30 min; GST-TFs on glutathione beads, 16-mer random dsDNA library, 0.1% formaldehyde crosslink after washing; high values mean tight binding
# FLI1 = molecular target: T1, FLI1 (Homo sapiens, UniProt Q01543 1-452); conditions: protein: recombinant; tags: N-terminal GST; dsDNA, one strand shown
# T1 sequence: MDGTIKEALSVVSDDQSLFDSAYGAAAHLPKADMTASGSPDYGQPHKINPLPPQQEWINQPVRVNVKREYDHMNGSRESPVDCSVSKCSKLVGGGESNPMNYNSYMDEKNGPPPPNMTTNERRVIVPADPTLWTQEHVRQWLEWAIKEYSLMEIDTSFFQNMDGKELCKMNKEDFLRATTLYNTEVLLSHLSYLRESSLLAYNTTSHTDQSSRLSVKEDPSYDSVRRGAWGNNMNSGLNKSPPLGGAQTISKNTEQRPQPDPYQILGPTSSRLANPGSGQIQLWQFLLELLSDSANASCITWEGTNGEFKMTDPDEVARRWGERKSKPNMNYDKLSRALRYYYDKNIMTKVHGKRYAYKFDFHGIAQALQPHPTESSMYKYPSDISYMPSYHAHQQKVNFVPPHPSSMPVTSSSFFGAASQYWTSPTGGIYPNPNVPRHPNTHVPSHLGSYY
# Method in brief: (§1)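 Pools of DNA-barcoded human transcription factors, expressed in yeast as GST fusions on glutathione beads and combined with a tag-only sample, were incubated with 200 nmole of a 16-mer random double-stranded DNA library. Incubation took 30 min at room temperature in Tris/NaCl/DTT/glycerol buffer and was followed by washing, 0.1% formaldehyde crosslinking, proximity ligation (BsaI/T4 ligase, 1 h, 37 °C), PCR amplification and sequencing on an Illumina NextSeq500. Binding signal is the ratio of a hexamer's read frequency for a factor to its frequency for the tag-only sample.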
# ELK1 = molecular target: T2, ELK1 (Homo sapiens, UniProt P19419 1-428); conditions: protein: recombinant; tags: N-terminal GST; dsDNA, one strand shown
# T2 sequence: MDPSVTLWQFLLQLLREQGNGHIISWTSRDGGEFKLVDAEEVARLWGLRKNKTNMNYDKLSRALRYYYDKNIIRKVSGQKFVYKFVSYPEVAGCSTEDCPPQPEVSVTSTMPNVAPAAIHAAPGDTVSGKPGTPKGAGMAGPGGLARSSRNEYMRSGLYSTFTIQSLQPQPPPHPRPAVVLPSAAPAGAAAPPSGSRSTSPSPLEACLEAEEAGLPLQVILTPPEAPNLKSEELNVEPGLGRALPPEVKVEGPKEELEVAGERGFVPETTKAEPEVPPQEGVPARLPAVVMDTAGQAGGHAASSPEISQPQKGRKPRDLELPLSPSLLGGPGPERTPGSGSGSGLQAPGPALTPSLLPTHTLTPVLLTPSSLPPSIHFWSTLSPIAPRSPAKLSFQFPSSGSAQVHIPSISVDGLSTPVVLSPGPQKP
# Method in brief: as §1
# GABPA = molecular target: T3, GABPA (Homo sapiens, UniProt Q06546 1-454); conditions: protein: recombinant; tags: N-terminal GST; dsDNA, one strand shown
# T3 sequence: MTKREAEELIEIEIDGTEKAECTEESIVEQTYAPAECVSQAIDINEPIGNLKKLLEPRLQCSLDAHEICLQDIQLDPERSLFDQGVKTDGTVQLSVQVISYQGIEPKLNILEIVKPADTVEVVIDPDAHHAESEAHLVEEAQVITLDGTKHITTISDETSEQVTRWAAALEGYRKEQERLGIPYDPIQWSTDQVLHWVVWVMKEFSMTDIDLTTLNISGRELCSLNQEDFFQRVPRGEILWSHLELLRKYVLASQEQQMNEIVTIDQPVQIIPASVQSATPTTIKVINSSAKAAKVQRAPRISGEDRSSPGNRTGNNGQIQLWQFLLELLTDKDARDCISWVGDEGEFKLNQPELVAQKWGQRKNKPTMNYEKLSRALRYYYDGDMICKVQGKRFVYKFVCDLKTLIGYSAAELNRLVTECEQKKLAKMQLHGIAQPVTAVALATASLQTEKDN
# Method in brief: as §1
# ERG = molecular target: T4, ERG (Homo sapiens, UniProt P11308 1-479); conditions: protein: recombinant; tags: N-terminal GST; dsDNA, one strand shown
# T4 sequence: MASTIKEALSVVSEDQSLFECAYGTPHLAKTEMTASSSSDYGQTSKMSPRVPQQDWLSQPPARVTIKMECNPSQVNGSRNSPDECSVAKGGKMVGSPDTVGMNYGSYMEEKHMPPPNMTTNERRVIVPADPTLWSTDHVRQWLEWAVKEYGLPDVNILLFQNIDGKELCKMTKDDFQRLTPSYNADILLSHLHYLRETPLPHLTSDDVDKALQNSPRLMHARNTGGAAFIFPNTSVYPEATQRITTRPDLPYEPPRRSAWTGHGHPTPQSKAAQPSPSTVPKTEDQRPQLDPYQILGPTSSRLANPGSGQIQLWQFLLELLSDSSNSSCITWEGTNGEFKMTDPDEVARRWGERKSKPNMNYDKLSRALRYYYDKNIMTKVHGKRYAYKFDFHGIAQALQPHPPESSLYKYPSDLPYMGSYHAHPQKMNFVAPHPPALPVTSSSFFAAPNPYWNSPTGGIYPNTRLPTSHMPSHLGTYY
# Method in brief: as §1
# ELF1 = ELF1 (Homo sapiens, UniProt P32519 1-619); conditions: protein: recombinant; tags: N-terminal GST; dsDNA, one strand shown
# ELF1, sequence (P32519 whole entry): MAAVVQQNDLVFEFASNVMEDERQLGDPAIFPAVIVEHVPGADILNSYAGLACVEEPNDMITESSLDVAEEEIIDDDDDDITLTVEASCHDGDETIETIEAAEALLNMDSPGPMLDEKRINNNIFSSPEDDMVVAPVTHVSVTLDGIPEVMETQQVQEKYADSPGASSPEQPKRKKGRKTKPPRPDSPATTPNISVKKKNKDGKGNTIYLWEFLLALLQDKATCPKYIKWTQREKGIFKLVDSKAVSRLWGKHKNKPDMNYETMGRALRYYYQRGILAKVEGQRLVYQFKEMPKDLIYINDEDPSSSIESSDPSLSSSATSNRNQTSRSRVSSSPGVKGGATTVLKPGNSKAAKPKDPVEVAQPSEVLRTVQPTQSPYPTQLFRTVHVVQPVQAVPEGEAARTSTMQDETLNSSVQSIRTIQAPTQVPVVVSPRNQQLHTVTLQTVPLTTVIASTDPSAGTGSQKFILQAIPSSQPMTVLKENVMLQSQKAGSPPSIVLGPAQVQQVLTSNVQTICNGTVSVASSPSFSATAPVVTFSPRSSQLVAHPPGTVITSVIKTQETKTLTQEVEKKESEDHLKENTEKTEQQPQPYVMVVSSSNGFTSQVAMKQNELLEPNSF
# Method in brief: as §1
# EHF = molecular target: T5, EHF (Homo sapiens, UniProt Q9NZC4 1-300); conditions: protein: recombinant; tags: N-terminal GST; dsDNA, one strand shown
# T5 sequence: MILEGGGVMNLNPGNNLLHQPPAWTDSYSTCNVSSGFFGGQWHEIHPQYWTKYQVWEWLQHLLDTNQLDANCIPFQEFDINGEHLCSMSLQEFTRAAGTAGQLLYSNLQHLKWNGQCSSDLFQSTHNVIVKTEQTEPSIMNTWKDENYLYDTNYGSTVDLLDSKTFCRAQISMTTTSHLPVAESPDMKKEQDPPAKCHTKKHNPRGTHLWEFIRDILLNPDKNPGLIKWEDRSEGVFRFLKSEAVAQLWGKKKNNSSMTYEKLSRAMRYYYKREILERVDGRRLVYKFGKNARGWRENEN
# Method in brief: as §1
# SPI1 = SPI1 (Homo sapiens, UniProt P17947 1-270); conditions: protein: recombinant; tags: N-terminal GST; dsDNA, one strand shown
# Method in brief: as §1
# SPIB = SPIB (Homo sapiens, UniProt Q01892 1-262); conditions: protein: recombinant; tags: N-terminal GST; dsDNA, one strand shown
# SPIB, sequence (Q01892 whole entry): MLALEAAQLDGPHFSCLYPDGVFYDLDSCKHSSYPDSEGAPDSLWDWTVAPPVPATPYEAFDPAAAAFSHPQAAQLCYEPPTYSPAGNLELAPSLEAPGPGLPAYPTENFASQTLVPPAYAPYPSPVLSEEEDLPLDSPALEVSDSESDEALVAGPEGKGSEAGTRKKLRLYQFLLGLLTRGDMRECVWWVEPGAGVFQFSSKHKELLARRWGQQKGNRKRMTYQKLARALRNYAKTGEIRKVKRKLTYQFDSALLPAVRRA
# Method in brief: as §1
# ELK3 = molecular target: T6, ELK3 (Homo sapiens, UniProt P41970 1-407); conditions: protein: recombinant; tags: N-terminal GST; dsDNA, one strand shown
# T6 sequence: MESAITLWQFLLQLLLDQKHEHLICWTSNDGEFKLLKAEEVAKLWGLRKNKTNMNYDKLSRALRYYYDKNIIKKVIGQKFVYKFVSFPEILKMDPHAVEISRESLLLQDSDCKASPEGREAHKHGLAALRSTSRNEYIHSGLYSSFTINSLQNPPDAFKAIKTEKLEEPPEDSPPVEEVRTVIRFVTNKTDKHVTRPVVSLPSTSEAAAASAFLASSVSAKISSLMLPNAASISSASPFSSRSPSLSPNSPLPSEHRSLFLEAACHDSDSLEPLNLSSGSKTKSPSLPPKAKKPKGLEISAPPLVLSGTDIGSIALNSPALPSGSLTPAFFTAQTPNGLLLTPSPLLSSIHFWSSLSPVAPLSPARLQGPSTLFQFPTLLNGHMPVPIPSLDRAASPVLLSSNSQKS
# Method in brief: as §1
# FEV = molecular target: T7, FEV (Homo sapiens, UniProt Q99581 1-238); conditions: protein: recombinant; tags: N-terminal GST; dsDNA, one strand shown
# T7 sequence: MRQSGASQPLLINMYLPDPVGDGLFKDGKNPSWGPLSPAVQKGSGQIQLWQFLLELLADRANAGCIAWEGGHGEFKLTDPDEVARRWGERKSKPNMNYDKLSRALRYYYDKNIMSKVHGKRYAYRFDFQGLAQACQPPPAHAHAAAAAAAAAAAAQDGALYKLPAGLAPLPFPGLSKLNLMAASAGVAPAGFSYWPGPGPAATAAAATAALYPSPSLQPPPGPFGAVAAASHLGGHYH
# Method in brief: as §1
# ETV5 = ETV5 (Homo sapiens, UniProt P41161 1-510); conditions: protein: recombinant; tags: N-terminal GST; dsDNA, one strand shown
# ETV5, sequence (P41161 whole entry): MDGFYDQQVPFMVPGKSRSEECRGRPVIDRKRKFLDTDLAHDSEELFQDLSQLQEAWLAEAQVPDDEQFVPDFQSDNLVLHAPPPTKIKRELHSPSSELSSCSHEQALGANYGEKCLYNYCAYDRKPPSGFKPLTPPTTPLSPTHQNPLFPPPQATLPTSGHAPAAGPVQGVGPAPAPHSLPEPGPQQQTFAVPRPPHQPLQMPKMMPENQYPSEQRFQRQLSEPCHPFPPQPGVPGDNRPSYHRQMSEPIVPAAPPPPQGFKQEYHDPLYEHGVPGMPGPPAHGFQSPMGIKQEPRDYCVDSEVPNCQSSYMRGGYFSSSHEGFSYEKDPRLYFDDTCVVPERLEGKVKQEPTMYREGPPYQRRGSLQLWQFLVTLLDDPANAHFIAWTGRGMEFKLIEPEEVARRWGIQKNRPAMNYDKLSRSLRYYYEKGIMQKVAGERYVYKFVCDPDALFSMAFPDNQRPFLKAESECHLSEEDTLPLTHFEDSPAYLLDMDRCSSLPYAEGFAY
# Method in brief: as §1
# HSF1 = HSF1 (Homo sapiens, UniProt Q00613 1-529); conditions: protein: recombinant; tags: N-terminal GST; chain copies: 3; dsDNA, one strand shown
# HSF1, sequence (Q00613 whole entry): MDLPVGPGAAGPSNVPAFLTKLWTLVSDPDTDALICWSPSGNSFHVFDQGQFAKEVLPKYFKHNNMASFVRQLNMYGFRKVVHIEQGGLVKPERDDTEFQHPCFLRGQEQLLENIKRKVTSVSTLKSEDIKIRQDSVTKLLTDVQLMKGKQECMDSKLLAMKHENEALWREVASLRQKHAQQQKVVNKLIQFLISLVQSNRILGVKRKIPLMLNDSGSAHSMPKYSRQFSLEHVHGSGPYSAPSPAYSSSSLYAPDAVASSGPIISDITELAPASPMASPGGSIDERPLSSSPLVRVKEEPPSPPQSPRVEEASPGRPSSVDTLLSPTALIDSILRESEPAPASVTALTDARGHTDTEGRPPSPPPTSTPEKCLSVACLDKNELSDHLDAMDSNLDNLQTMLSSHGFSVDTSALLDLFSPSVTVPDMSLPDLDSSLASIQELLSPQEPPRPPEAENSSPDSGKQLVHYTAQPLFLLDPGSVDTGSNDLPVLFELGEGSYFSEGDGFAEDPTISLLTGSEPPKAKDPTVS
# Method in brief: as §1
# SPIC = molecular target: T8, SPIC (Homo sapiens, UniProt Q8N5J4 1-248); conditions: protein: recombinant; tags: N-terminal GST; dsDNA, one strand shown
# T8 sequence: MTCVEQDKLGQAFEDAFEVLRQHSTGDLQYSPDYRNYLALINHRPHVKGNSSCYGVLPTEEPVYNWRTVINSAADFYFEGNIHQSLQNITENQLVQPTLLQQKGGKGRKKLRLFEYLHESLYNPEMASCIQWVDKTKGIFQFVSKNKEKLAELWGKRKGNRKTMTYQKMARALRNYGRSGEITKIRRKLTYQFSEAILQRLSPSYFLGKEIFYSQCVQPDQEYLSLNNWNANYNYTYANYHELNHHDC
# Method in brief: as §1
# ELF4 = ELF4 (Homo sapiens, UniProt Q99607 1-663); conditions: protein: recombinant; tags: N-terminal GST; dsDNA, one strand shown
# ELF4, sequence (Q99607 whole entry): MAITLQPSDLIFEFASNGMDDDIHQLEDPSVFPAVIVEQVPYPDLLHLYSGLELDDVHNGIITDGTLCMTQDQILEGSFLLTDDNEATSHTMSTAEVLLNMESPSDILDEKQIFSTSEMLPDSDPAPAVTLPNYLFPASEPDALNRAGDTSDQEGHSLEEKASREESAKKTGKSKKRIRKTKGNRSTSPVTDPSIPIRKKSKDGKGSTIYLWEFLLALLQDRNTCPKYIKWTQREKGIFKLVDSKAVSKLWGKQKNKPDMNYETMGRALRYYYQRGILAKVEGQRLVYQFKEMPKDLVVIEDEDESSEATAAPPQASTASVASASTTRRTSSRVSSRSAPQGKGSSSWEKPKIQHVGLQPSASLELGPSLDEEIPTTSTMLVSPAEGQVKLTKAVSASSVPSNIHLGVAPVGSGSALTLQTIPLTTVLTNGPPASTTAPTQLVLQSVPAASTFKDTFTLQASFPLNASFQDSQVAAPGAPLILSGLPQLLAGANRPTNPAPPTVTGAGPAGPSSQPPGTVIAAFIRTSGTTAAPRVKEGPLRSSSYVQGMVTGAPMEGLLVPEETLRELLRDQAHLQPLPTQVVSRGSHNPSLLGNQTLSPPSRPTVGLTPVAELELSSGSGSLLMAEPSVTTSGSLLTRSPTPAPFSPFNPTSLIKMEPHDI
# Method in brief: as §1
# ELK4 = molecular target: T9, ELK4 (Homo sapiens, UniProt P28324-2 1-405); conditions: protein: recombinant; tags: N-terminal GST; dsDNA, one strand shown
# T9 sequence: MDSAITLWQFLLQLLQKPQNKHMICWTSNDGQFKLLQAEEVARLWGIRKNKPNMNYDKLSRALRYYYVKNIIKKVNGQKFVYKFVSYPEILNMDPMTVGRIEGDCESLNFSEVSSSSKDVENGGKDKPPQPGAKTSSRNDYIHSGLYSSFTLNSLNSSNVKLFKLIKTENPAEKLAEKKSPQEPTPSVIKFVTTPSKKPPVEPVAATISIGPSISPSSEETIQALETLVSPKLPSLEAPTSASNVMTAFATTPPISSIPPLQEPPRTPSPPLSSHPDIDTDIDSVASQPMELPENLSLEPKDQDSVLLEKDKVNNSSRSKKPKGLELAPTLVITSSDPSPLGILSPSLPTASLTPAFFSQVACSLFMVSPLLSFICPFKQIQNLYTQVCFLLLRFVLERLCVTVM
# Method in brief: as §1
# ETV2 = molecular target: T10, ETV2 (Homo sapiens, UniProt O00321 1-342); conditions: protein: recombinant; tags: N-terminal GST; dsDNA, one strand shown
# T10 sequence: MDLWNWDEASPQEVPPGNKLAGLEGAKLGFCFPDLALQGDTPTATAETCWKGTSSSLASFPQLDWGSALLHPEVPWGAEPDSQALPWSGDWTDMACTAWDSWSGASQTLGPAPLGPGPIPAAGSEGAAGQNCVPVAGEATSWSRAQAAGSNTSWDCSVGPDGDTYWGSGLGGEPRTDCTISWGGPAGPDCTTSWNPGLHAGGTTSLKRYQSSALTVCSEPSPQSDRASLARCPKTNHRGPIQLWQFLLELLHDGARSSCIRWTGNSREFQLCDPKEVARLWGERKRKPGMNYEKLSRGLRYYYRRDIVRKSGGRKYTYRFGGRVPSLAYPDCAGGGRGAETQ
# Method in brief: as §1
# ELF3 = molecular target: T11, ELF3 (Homo sapiens, UniProt P78545 1-371); conditions: protein: recombinant; tags: N-terminal GST; dsDNA, one strand shown
# T11 sequence: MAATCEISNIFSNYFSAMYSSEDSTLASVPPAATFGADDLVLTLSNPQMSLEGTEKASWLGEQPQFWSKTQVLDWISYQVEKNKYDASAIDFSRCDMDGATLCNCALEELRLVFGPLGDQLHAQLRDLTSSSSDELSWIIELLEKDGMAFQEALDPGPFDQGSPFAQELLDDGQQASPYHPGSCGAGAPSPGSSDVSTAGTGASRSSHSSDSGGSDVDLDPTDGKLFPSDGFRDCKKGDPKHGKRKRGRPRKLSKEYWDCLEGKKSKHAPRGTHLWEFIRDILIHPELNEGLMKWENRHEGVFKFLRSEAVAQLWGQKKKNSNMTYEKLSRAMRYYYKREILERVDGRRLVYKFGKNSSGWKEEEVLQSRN
# Method in brief: as §1
# CRX = CRX (Homo sapiens, UniProt O43186 1-299); conditions: protein: recombinant; tags: N-terminal GST; dsDNA, one strand shown
# CRX, sequence (O43186 whole entry): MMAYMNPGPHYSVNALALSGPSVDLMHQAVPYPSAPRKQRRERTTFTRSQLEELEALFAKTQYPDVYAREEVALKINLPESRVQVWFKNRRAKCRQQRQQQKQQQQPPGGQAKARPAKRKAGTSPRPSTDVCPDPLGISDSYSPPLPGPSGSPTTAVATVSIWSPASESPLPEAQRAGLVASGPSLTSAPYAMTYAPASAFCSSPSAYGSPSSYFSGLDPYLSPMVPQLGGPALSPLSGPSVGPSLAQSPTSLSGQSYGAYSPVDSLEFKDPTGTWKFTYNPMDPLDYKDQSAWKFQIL
# Method in brief: as §1
# ETV1 = ETV1 (Homo sapiens, UniProt P50549 1-477); conditions: protein: recombinant; tags: N-terminal GST; dsDNA, one strand shown
# ETV1, sequence (P50549 whole entry): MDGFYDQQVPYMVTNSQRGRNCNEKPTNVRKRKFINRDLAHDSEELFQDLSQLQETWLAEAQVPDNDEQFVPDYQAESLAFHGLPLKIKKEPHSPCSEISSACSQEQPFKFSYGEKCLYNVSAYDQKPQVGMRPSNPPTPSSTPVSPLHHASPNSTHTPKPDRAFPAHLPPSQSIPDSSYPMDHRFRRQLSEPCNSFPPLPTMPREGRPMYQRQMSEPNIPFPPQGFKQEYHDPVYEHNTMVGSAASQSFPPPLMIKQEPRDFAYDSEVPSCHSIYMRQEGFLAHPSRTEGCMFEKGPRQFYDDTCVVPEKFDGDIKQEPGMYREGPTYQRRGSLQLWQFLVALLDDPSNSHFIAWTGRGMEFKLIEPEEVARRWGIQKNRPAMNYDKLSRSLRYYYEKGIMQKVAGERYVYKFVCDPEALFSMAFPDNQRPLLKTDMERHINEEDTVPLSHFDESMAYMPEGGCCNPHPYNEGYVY
# Method in brief: as §1
sequence,measurement,setting,value
GATGAT,binding signal,FLI1,"1.34 fold enrichment (6-mer frequency, TF over GST control)"
same,binding signal,ELK1,"1.37 fold enrichment (6-mer frequency, TF over GST control)"
same,binding signal,GABPA,"1.35 fold enrichment (6-mer frequency, TF over GST control)"
same,binding signal,ERG,"1.33 fold enrichment (6-mer frequency, TF over GST control)"
same,binding signal,ELF1,"1.32 fold enrichment (6-mer frequency, TF over GST control)"
same,binding signal,EHF,"1.44 fold enrichment (6-mer frequency, TF over GST control)"
same,binding signal,SPI1,"1.28 fold enrichment (6-mer frequency, TF over GST control)"
same,binding signal,SPIB,"1.33 fold enrichment (6-mer frequency, TF over GST control)"
same,binding signal,ELK3,"1.34 fold enrichment (6-mer frequency, TF over GST control)"
same,binding signal,FEV,"1.18 fold enrichment (6-mer frequency, TF over GST control)"
same,binding signal,ETV5,"1.31 fold enrichment (6-mer frequency, TF over GST control)"
same,binding signal,HSF1,"1.49 fold enrichment (6-mer frequency, TF over GST control)"
same,binding signal,SPIC,"1.23 fold enrichment (6-mer frequency, TF over GST control)"
same,binding signal,ELF4,"1.32 fold enrichment (6-mer frequency, TF over GST control)"
same,binding signal,ELK4,"1.26 fold enrichment (6-mer frequency, TF over GST control)"
same,binding signal,ETV2,"1.33 fold enrichment (6-mer frequency, TF over GST control)"
same,binding signal,ELF3,"1.33 fold enrichment (6-mer frequency, TF over GST control)"
same,binding signal,CRX,"1.68 fold enrichment (6-mer frequency, TF over GST control)"
same,binding signal,ETV1,"1.27 fold enrichment (6-mer frequency, TF over GST control)"
